Screening data deposited in PubChem by National Center for Advancing Translational Sciences (NCATS).
In the library only some 8.9% were active in any assay of this set; here they are far more common.
KB-3-1 tox: KB-3-1 parental cell cytotoxicity. 400,000 tested, 1.4% active. KB-3-1 viability, CellTiter-Glo ATP luminescence, 72 h. AID 1347075. Potency, µM (doses to about 46.1 µM), hits mostly cytotoxic; further: potency means the concentration at half of the fitted maximal effect; on the % scale 0 is the no-effect control and ±100 the full control effect; nearly all actives have a fitted effect of over 60% in size
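Luminescent ATP read-out (CellTiter-Glo) measures survival of drug-naive KB-3-1 cells after 72 h compound exposure at 37 °C. Titration series was screened from lowest to highest concentration, with DMSO vehicle plates as background controls.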
KB-V1 cytotox: kills drug-selected multidrug resistant KB-V1 cells; KB-V1 MDR cells viability, CellTiter-Glo, 72 h; Potency, µM (series often up to 46.1 µM), usual class: cytotoxic; 400,000 tested, 3.4% active; further: potency means the concentration at half of the fitted maximal effect; on the % scale 0 is the no-effect control and ±100 the full control effect; nearly all actives have a fitted effect of over 60% in size
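Luminescent ATP read-out (CellTiter-Glo, 10 min) measures survival of drug-selected KB-V1 MDR cells after 72 h, 37 degrees C compound exposure. Medium: phenol-red-free DMEM, 10% FBS. Values from fitted concentration-response curves.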
D3 ag: D3 dopamine receptor (human) agonism | 410,000 tested, 0.58% active | P35462 | D3R DiscoveRx beta-arrestin cells, luminescence, 90 min | max activation, % | AID 652048; in the data active means max activation above about 30%; further: 0% is about no effect
Target sequence (P35462 whole entry, looked up): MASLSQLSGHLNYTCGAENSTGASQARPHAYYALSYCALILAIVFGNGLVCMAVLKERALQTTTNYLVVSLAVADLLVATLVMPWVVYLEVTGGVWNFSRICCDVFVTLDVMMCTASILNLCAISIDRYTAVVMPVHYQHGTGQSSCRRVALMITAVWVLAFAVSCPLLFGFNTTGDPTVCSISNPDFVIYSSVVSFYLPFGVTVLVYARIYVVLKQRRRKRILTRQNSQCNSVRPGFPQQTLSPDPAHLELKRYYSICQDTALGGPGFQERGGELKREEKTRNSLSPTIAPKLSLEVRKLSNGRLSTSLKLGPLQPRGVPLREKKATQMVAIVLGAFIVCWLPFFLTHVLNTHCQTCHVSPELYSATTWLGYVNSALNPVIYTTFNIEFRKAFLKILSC
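Cells at 1500/well, incubated overnight, then treated with pinned compounds (dopamine as control) for 90 min at 37 degrees C. DiscoveRx reagent added for 30 - 60 minutes at room temperature; luminescence read.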
SW480 rerep: induces DNA re-replication in SW480 colon adenocarcinoma cells. 340,000 tested, 1.8% active. Potency, µM (doses to about 46.1 µM), without a hit: at the top dose re-replication activation, most hits filed as activators. SW480 DNA re-replication, Hoechst DNA content imaging, 48 h; further: potency means the concentration at half of the fitted maximal effect; % of control where 0% means no effect; nearly all actives have a fitted effect of over 55% in size
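First, 250 cells per well were seeded. Next, compound or vehicle (23 nL) was pinned in, plates sat 48 hr at 37 C. Finally Hoechst was added for 40 min before fluorescence scanning.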
D3 antag: blocks the human D3 dopamine receptor. D3R cells, DiscoveRx beta-arrestin luminescence, antagonist mode; stronger effect = lower value. P35462. max response, negative = inhibition, %. AID 652054. 360,000 tested, 2.5% active; in the data active means max response below about -50%; inconclusive means no clear call, values can overlap the other calls; further: on the % scale 0 is the no-effect control and ±100 the full control effect
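Cells plated overnight at 1500 cells/well, then exposed to library compounds with dopamine controls for 90 minutes at 37 degrees C. DiscoveRx reagent added for 30–60 minutes at room temperature; luminescence read, quantitative HTS format.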
MCF10A rerep: induces DNA re-replication in MCF 10a normal breast cells; MCF 10A DNA re-replication, Hoechst nuclear intensity, 48 h; Potency, µM (titrated, usually from 46.1 µM), for inactives: at the highest dose activity, positive = re-replication, hits mostly activators; 350,000 tested, 2.9% active; AID 624296; further: potency means the concentration at half of the fitted maximal effect; % of control where 0% means no effect; nearly all actives have a fitted effect of over 50% in size
Numbers without * were called inactive; i = inactive; ? = inconclusive; . = no result shown; [ ] = dose if it differs, or a comment. Unless noted, the call rests on the fitted dose curve; in most records, active means well fitted curve in the direction sought with a large enough effect; inconclusive means small, poorly fitted or top-dose-only effect, or another doubt; inactive means no such curve, though single readings can be large; an effect the other way counts as inactive or inconclusive.

SMILES	KB-3-1 tox	KB-V1 cytotox	D3 ag	SW480 rerep	D3 antag	MCF10A rerep
Cc1cc(OCCCCNC(C)C)cc(C(C)C)c1	i	21µM*	-13	?	-69*	?
CN(C)/C=C/C(=O)c1ccc2noc(-c3cccc(F)c3)c2c1	i	i	0	-23%	-2	?
On1onc2c3cc(-c4ccccc4)nc3ccc21	i	15µM*	4	7.3µM*	8	8.2µM*
COc1ccc(OC)c(C(=O)CSc2nnnn2C)c1	i	i	8	0%	19	4%
Cc1ccc([N+](=O)[O-])cc1NC(=O)CN(C(=O)c1ccccc1Cl)C1CCCCC1	i	i	-10	7%	10	12%
CC1CC(C)(C)NC(=S)N1CCC(=O)Nc1ccc2c(c1)OCCO2 (centres undefined)	23µM*	?	0	?	-15	?
O=C(c1csc2ccccc12)N1CCN(c2ccc(Cl)c(Cl)c2)CC1	i	i	2	2%	61	-186%[0.0737 µM]
CCOc1ccc(S(=O)(=O)n2cc(-c3ccc(F)cc3)c(N)n2)cc1	i	16µM*	1	-7%	-6	2%
CCc1ccc(-c2nc(CS(=O)CC(=O)NCCc3ccc(C)cc3)c(C)o2)cc1 (centres undefined)	.	.	-6	.	.	.
O=C(CN(c1ccc2c(c1)OCCO2)S(=O)(=O)c1ccccc1)NCc1ccc(Cl)cc1	i	3.7µM*	-5	5%	8	?
COc1cc(-c2n[nH]c(=S)n2-c2cc(C(F)(F)F)ccc2Cl)cc(OC)c1OC	i	13µM*	1	-95%	?	-50%
COc1cccc(CN(C)C(=O)c2cccc(NC(=O)CC3SC(N4CCCCC4)=NC3=O)c2)c1OC (centres undefined)	i	i	-29	-29%	-19	-3%
Cc1ccc(CN2C(=O)c3oc4ccc(C)cc4c(=O)c3C2c2ccc(O)cc2)cc1 (centres undefined)	i	?	-9	.	.	.
COc1ccc(C(=O)N2C=Cc3ccccc3C2C#N)cc1 (centres undefined)	i	i	0	.	-6	.
COc1ccc(-n2cc(-c3ccccc3)c3c(Nc4ccc(OC)c(OC)c4)ncnc32)cc1	.	.	11	.	.	.
Cc1snc(SCC(=O)c2ccc(Cl)cc2)c1C#N	i	21µM*	9	11%	14	24%
O=C(CSc1nnc(NC(=O)c2ccccc2F)s1)NCc1ccco1	.	.	6	-8%	18	-1%
C=CCc1cc(OC)ccc1OCCN(C)Cc1ccccc1	i	i	-26	?	-59*	?
COCCNC(=O)c1cc2c(=O)n3cccc(C)c3nc2n1C	3.3µM*	5.8µM*	0	-1%	2	?
COc1ccc(-c2nc(C)c(CCNC(=O)C(=O)Nc3cc(C)cc(C)c3)s2)cc1OC	?	?	6	.	.	.
CC(C)Oc1ccc(C(=O)NCC(c2ccc(N(C)C)cc2)N2CCCC2)cc1 (centres undefined)	i	i	-7	.	.	.
CCOc1ccccc1Nc1sc(C(=O)c2ccc(Cl)cc2)c(N)c1C#N	?	i	16	.	.	.
CCOC(=O)/C(C#N)=C/c1c(N2CCN(c3cccc(Cl)c3)CC2)nc2c(C)cccn2c1=O	?	i	1	-5%	0	16%
CCc1ccc(NC(=O)N2CCC(N3CCN(Cc4ccc(C)cc4)C(=O)C3=O)CC2)cc1	i	?	-2	.	.	.
Cc1ccc2nc(CSc3nnc(NC(=O)C(C)C)s3)cc(=O)n2c1	.	.	0	.	.	.
SMILES	KB-3-1 tox	KB-V1 cytotox	D3 ag	SW480 rerep	D3 antag	MCF10A rerep
c1cc2c3c(c1)CCC[N+]3(C1CCCCC1)CCC2	?	i	.	.	.	.
O=C(Nc1ccccc1Cl)c1cc(=O)c2ccccc2o1	i	?	4	-1%[9.22 µM]	2	23%
Cc1ccccc1NC(=O)Cn1nnc(-c2ccc(CN3CCC(C)CC3)cc2)n1	i	?	-8	-4%	-10	0%
c1ccc(COc2ccc(OCCCN3CCCCC3)cc2)cc1	i	i	2	?	-80*	?
CCC(=O)c1ccc(OCC(O)CN2CCN(c3ccccn3)CC2)cc1 (centres undefined)	i	i	91*	1%	-20	11%
C=CCNc1nnc(Cc2ccc(C(C)C)cc2)c(=O)[nH]1	15µM*	i	0	?	-11	?
COc1ccc(-c2cn3c(n2)sc2cc(C(=O)NCCc4ccccc4)ccc23)cc1	.	.	10	.	.	.
O=C(CCS(=O)(=O)c1ccc(F)cc1)Nc1ccc(N2CCN(Cc3ccccc3)CC2)cc1	i	18µM*	-14	0%	12	8%
CCc1cc(C(=O)OC)c(NC(=O)c2cc(Br)cs2)s1	i	16µM*	2	13%	12	143%
c1ccc(-c2nc(SCC3CCCCO3)n[nH]2)cc1 (centres undefined)	?	i	.	.	.	.
CCOC(=O)c1c(C)[nH]c(C)c1C(=O)COC(=O)c1c(OC)cccc1OC	i	i	-3	-8%	12	8%
OC(Br)C(O)C(O)N1CCCc2ccccc21 (centres undefined)	i	i	.	.	.	.
O=C(c1ccccc1)C(c1ccccc1)[n+]1csc2ccccc21 (centres undefined)	i	i	.	.	.	.
OC[C@@H]1[C@@H](c2ccc(F)cc2)C(c2cccc(Cl)c2)=NN1c1ccccc1	?	?	9	0.13µM*	17	0.58µM*
CCOC(=O)c1nnc(-c2cccs2)nc1Oc1ccc(Cl)cc1	i	i	1	-3%	-67*	?
O=C(Nc1ccccc1N1CCOCC1)c1cc2ccccc2o1	i	?	8	-10%	4	-5%
CC(=O)c1ccc(N2CCN(C(=O)Nc3ccc(Cl)cc3)CC2)cc1	i	?	6	-4%	13	13%
CC(NC(=O)Cn1ncc(Cl)c(Cl)c1=O)C12CC3CC(CC(C3)C1)C2 (centres undefined)	6.5µM*	?	-14	5.2µM*	-77*	3.7µM*
Cc1ccccc1/C=N/Nc1ncnc2nc[nH]c12	i	i	3	18µM*	3	0%
CCc1nn2c(=O)cc(COC(=O)c3ccccc3)nc2s1	i	?	5	.	.	.
COc1ccc(Br)cc1CN1CCCC(C(=O)N2CCCCCC2)C1 (centres undefined)	?	?	-17	-2%	?	?
